Laboratory results: PubChem BioAssay AID602145 (NMMLSC, 2011)
The source made the active and inactive calls.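 Rule for the calls: active = half-maximal potency of 10 µM or stronger, response changing by 30% or more across doses, valid fit; inactive = the rest.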

Assay: GST-GSH bead binding interference, SAR follow-up, counter-screen for Rab7 GTPase inhibitor project, biochemical, flow cytometry beads, round 2 (AID 602145)
Details: GST-GFP binding to GSH beads; series mostly up to 100 µM

Row | SMILES | outcome
1 | Cc1cccc(C(=O)NC(=S)Nc2sc3c(c2C(=O)O)CC(C)(C)OC3)c1 | inactive
2 | Cc1ccc(C(=O)NC(=S)Nc2sc3c(c2C(=O)O)CC(C)(C)OC3)cc1 | inactive
3 | CC1(C)Cc2c(sc(NC(=S)NC(=O)C3CCCCC3)c2C(=O)O)CO1 | inactive
4 | CC1(C)Cc2c(sc(NC(=S)NC(=O)c3ccc(F)cc3)c2C(=O)O)CO1 | inactive
5 | COc1ccccc1C(=O)NC(=S)Nc1sc2c(c1C(=O)O)CC(C)(C)OC2 | inactive
6 | CC1(C)Cc2c(sc(NC(=S)NC(=O)c3ccco3)c2C(=O)O)CO1 | inactive
7 | Cc1ccccc1C(=O)NC(=S)Nc1sc2c(c1C(=O)O)CC(C)(C)OC2 | inactive
8 | CC(C)(C)C1Cc2c(sc(NC(=S)NC(=O)c3ccccc3)c2C(=O)O)CO1 (configuration not stated) | inactive
9 | CC1(C)Cc2c(sc(NC(=S)NC(=O)c3cccs3)c2C(=O)O)CO1 | inactive
10 | O=C(NC(=S)Nc1sc2c(c1C(=O)O)CCOC2)c1ccccc1 | inactive
11 | CCC1(C)Cc2c(sc(NC(=S)NC(=O)c3ccccc3)c2C(=O)O)CO1 (configuration not stated) | inactive
12 | O=C(NC(=S)Nc1sc2c(c1C(=O)O)CC1(CCCC1)OC2)c1ccccc1 | inactive
